12 molecules from ChEMBL document CHEMBL2218924, “A broad activity screen in support of a chemogenomic map for kinase signalling research and drug discovery” (Biochem J, 2013) can be followed below.

In experiment [1] the target is Ribosomal protein S6 kinase beta-1 (Homo sapiens) (UniProt P23443). The note with it: at 1 µM.
For experiment [2] the target is unchanged. The note with it: at 10 µM.
For experiment [3], the target named is Serine/threonine-protein kinase Nek6 (Homo sapiens) (UniProt Q9HC98). The note with it: at 1 µM.
Serine/threonine-protein kinase Nek6 (Homo sapiens), sequence (Q9HC98 whole entry): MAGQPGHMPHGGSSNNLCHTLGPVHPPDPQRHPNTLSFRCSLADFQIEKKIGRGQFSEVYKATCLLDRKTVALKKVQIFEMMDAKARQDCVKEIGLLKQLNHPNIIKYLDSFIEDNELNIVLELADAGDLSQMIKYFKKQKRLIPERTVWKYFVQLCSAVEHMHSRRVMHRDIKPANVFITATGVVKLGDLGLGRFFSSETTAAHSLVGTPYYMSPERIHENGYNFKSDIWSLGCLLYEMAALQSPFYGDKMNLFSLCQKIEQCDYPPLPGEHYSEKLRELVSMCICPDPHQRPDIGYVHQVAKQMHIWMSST
The target is the same in experiment [4]. The note with it: at 10 µM.
The target of experiment [5] is Serine/threonine-protein kinase Nek7 (Homo sapiens) (UniProt Q8TDX7). As to conditions: at 1 µM.
The target is the same in experiment [6]. The note with it: at 10 µM.
In experiment [7] the target is T1, Serine/threonine-protein kinase NLK (Homo sapiens) (UniProt Q9UBE8).
T1 sequence (whole entry): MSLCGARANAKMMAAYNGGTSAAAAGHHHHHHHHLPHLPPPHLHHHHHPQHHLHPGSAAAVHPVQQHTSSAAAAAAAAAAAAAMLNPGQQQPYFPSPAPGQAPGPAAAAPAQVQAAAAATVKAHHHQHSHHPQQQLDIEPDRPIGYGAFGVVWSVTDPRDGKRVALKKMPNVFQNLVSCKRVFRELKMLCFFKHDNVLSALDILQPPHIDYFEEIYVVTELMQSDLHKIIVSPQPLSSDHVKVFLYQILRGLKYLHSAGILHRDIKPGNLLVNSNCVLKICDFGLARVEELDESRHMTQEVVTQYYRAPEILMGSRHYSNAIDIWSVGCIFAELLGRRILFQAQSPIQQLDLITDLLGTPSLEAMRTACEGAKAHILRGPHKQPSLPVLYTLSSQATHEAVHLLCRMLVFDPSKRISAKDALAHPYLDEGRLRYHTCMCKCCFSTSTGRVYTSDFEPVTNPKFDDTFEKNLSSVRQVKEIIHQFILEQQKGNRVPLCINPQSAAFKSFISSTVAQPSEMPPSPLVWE
As to conditions: at 1 µM.

The target in experiment [8] is T1, Serine/threonine-protein kinase NLK (Homo sapiens). As to conditions: at 10 µM.
The target of experiment [9] is Serine/threonine-protein kinase PAK 2 (Homo sapiens) (UniProt Q13177). The note with it: at 1 µM.
Serine/threonine-protein kinase PAK 2 (Homo sapiens), sequence (Q13177 whole entry): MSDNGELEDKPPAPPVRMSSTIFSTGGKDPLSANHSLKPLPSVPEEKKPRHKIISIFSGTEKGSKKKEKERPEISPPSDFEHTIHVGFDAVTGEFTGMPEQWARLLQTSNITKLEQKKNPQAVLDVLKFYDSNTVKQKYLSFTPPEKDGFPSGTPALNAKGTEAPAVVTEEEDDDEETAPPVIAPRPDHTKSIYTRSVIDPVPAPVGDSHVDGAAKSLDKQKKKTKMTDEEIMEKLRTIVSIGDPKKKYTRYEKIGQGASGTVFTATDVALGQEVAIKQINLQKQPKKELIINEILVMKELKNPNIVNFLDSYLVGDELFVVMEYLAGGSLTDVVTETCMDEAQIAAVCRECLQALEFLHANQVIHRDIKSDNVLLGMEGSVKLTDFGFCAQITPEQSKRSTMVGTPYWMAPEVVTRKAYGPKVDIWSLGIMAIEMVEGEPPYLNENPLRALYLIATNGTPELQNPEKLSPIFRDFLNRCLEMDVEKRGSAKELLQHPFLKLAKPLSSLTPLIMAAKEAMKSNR
Experiment [10] has the same target. The note with it: at 10 µM.
Experiment [11] addresses Serine/threonine-protein kinase PAK 4 (Homo sapiens) (UniProt O96013). As to conditions: at 1 µM.
For experiment [12] the target is unchanged. The note with it: at 10 µM.
Experiment [13] concerns the target Serine/threonine-protein kinase PAK 5 (Homo sapiens) (UniProt Q9P286). The note with it: at 1 µM.
The target is the same in experiment [14]. The note with it: at 10 µM.
In experiment [15] the target is Serine/threonine-protein kinase PAK 6 (Homo sapiens) (UniProt Q9NQU5). As to conditions: at 1 µM.
Experiment [16] shares this target. As to conditions: at 10 µM.
Experiment [17] concerns the target PAS domain-containing serine/threonine-protein kinase (Homo sapiens) (UniProt Q96RG2). The note with it: at 10 µM.
Experiment [18] has as its target Activated CDC42 kinase 1 (Homo sapiens) (UniProt Q07912). The note with it: at 1 µM.
The target is the same in experiment [19]. The note with it: at 10 µM.
In experiment [20] the target is ALK tyrosine kinase receptor (Homo sapiens) (UniProt Q9UM73). The note with it: at 1 µM.

Serine/threonine-protein kinase PAK 5 (Homo sapiens), sequence (Q9P286 whole entry, looked up): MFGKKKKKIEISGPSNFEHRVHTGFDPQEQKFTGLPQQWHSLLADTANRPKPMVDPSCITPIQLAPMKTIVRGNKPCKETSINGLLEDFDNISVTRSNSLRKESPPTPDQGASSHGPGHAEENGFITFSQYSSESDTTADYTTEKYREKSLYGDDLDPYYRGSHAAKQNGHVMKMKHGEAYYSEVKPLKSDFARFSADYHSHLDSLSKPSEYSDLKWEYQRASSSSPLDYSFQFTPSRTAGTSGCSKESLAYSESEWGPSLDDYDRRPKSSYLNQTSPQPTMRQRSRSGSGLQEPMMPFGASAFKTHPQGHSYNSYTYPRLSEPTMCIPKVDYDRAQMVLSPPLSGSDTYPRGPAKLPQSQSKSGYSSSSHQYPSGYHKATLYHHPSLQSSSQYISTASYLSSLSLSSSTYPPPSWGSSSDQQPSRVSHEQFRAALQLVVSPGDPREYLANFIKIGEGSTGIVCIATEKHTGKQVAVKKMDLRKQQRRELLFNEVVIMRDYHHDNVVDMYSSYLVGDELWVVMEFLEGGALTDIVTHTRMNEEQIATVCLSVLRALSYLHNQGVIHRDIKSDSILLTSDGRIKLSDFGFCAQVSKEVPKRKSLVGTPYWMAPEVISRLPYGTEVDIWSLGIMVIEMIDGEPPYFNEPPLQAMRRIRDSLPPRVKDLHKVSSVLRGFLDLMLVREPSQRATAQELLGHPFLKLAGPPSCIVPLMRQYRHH
Serine/threonine-protein kinase PAK 4 (Homo sapiens), sequence (O96013 whole entry, looked up): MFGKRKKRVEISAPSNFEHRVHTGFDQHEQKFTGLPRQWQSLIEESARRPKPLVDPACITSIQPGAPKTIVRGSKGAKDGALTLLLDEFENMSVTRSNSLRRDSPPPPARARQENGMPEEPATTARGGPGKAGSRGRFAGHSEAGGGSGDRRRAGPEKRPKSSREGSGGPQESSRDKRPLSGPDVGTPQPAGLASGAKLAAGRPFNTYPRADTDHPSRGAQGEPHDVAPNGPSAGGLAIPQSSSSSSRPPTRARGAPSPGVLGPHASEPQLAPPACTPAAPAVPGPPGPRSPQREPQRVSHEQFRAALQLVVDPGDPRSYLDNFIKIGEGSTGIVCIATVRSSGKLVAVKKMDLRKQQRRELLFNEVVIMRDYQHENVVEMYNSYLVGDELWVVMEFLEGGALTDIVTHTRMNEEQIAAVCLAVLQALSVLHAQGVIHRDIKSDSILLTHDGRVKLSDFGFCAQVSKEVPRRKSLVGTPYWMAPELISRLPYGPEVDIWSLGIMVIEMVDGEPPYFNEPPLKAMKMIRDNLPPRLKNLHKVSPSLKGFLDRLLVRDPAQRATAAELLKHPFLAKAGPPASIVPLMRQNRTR
Activated CDC42 kinase 1 (Homo sapiens), sequence (Q07912 whole entry, looked up): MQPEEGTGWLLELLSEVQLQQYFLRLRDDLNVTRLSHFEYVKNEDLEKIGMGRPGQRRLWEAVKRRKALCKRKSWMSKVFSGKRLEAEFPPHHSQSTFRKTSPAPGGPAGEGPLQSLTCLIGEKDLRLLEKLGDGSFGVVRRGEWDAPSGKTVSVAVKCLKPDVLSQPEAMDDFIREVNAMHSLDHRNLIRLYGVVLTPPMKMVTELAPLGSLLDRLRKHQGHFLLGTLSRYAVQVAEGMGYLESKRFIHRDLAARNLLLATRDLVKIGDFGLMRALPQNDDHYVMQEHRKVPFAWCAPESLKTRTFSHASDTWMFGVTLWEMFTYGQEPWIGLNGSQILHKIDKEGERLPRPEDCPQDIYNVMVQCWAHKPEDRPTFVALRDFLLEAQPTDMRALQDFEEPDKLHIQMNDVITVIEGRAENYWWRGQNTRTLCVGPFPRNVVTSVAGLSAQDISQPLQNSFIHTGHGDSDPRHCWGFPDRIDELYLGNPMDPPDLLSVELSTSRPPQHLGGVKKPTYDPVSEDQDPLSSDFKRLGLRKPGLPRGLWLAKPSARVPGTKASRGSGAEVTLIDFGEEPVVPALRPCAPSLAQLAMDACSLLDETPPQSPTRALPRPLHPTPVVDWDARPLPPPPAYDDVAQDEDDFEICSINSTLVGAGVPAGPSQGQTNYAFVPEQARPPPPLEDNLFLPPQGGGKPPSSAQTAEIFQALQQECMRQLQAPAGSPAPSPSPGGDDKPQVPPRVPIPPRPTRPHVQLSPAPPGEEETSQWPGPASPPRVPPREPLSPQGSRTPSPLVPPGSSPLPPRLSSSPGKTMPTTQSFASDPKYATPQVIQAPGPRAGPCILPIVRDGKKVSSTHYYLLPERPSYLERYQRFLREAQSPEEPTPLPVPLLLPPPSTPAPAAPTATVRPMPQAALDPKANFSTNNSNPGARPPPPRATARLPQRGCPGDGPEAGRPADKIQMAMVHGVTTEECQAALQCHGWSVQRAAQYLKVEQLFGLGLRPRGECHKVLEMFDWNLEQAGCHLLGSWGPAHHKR
Ribosomal protein S6 kinase beta-1 (Homo sapiens), sequence (P23443 whole entry, looked up): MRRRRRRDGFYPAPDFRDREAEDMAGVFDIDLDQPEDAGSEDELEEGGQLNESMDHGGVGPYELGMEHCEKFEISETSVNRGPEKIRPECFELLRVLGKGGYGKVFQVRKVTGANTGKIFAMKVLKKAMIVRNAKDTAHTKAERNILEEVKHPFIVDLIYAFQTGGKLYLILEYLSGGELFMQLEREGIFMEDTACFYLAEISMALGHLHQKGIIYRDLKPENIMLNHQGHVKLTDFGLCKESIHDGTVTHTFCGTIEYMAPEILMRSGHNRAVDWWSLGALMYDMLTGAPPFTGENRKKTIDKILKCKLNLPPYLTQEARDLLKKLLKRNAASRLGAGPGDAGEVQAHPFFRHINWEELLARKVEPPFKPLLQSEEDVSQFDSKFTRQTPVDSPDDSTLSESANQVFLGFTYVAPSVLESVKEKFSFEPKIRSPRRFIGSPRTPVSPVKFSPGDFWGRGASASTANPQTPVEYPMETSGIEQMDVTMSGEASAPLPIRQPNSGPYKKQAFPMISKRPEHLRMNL
PAS domain-containing serine/threonine-protein kinase (Homo sapiens), sequence (Q96RG2 whole entry, the tested form may be a part): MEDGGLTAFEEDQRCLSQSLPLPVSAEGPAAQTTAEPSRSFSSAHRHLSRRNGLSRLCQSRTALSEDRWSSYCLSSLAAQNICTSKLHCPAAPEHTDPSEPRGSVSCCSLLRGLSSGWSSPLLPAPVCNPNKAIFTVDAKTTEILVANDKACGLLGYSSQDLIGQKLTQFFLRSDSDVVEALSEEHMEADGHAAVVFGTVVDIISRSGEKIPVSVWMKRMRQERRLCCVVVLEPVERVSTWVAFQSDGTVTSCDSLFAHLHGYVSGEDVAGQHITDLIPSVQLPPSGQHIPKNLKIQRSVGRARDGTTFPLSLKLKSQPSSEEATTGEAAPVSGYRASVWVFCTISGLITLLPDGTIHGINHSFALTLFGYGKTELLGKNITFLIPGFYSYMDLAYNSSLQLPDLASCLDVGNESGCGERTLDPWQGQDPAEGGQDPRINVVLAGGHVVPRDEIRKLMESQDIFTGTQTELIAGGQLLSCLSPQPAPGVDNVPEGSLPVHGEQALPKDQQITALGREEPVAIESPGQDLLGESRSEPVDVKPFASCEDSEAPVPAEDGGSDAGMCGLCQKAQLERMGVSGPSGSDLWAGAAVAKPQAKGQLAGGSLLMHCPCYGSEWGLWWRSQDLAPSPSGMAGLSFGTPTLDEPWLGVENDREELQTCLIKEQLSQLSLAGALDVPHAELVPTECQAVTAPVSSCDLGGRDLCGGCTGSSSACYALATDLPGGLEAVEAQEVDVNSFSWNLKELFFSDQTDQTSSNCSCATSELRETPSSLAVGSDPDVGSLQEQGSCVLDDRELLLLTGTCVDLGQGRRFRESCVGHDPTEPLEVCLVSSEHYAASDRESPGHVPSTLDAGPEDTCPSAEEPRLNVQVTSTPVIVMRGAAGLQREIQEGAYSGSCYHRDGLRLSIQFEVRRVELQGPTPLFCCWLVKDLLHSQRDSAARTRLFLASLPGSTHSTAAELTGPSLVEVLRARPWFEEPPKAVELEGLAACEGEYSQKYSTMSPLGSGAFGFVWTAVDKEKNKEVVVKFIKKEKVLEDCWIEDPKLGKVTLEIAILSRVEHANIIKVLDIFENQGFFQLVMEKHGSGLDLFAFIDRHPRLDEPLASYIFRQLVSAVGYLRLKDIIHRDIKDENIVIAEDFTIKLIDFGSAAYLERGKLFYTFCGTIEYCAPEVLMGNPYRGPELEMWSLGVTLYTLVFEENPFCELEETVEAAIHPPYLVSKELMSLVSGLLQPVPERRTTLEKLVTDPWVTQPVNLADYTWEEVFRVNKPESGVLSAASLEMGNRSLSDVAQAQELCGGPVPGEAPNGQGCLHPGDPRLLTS

As for `COc1ccc(CNc2nc(N(CCO)CCO)nc3c2ncn3C(C)C)cc1`, the residual activity is 74% in experiment [1]; 49% in [2]; 107% (inactive) in [3]; 96% in [4]; 96% (inactive) in [5]; 86% (inactive) in [6]. For the same molecule, the residual activity in experiment [7] amounted to 89%; in experiment [8], 86%; in experiment [9], 102%; in experiment [10], 87%; in [11] it was 89%; in experiment [12], 56%. The residual activity came out at 95% in experiment [13]; 66% in experiment [14]; 87% in [15]; 63% in experiment [16]; 129% in experiment [17]; 70% in experiment [18]. In addition, the results for the residual activity in experiment [19] and in experiment [20] were 51% and 80%, respectively.

On to `CCOc1cc2ncnc(Nc3cccc(Br)c3)c2cc1OCC`, for which the residual activity was 109% in experiment [1]; 54% in experiment [2]; 112% (inactive) in [3]; 125% in experiment [4]; 102% (inactive) in [5]; 101% (inactive) in experiment [6]. Besides, the residual activity in [7] is 78%; in experiment [8], 34%; in [9], 102%; in [10], 75%; in [11], 100%; in experiment [12], 79%. The residual activity in [13] stood at 111%; in experiment [14] it was 82%; in [15], 100%; in [16], 96%; in [17] it was 56%; in experiment [18], 28%. Moreover, the residual activity in [19] was found to be 5%; in experiment [20], 75%.

`O=C1NC(=O)c2cc(Nc3ccc(F)cc3)c(Nc3ccc(F)cc3)cc21`: the residual activity in experiment [1] was 81%; in [2], 101%; in [3] it was 112% (inactive); in experiment [4], 111%; in experiment [5] it was 98% (inactive); in [6], 98% (inactive). For the same molecule, the residual activity is 92% in experiment [7]; 80% in [8]; 107% in experiment [9]; 79% in [10]; 89% in experiment [11]; 74% in experiment [12]. The residual activity in [13] turned out to be 98%; in experiment [14], 66%; in experiment [15], 100%; in experiment [16] it was 64%; in experiment [17], 51%; in experiment [18], 79%. The residual activity in [19] is 34%; in [20], 84%.

As for `O=Nc1c(-c2c(O)[nH]c3ccccc23)[nH]c2ccccc12`, the residual activity in experiment [1] was 37%; in [2], 13%; in experiment [3], 91% (inactive); in experiment [4], 103%; in [5], 106% (inactive); in experiment [6], 102% (inactive). Also, the residual activity in experiment [7] came to 82%; in experiment [8], 67%; in [9] it was 103%; in experiment [10] it was 54%; in experiment [11], 55%; in experiment [12] it was 14%. The residual activity was found to be 64% in experiment [13]; 33% in [14]; 63% in experiment [15]; 37% in [16]; 76% in [17]; 34% in experiment [18]. The residual activity in experiment [19] came out at 4%; in experiment [20], 52%.

With `O=C(Nc1cccc(Nc2nccc(Nc3cccc(C(F)(F)F)c3)n2)c1)C1CC1`, the residual activity in experiment [1] was 83%; in [2], 62%; in [3], 107% (inactive); in [4], 105%; in experiment [5], 103% (inactive); in experiment [6], 104% (inactive). Moreover, the residual activity in [7] was determined as 95%; in [8] it was 39%; in [9] it was 116%; in experiment [10], 58%; in experiment [11], 80%; in experiment [12], 34%. Also, the residual activity came to 97% in experiment [13]; 107% in experiment [14]; 90% in experiment [15]; 52% in experiment [16]; 47% in experiment [17]; 25% in experiment [18]. The residual activity in [19] is 5%; in [20], 69%.

For `c1ccc2c(-c3ccncc3)c[nH]c2c1`, the residual activity in experiment [1] was 53%; in experiment [2], 31%; in experiment [3] it was 95% (inactive); in [4] it was 110%; in experiment [5], 95% (inactive); in [6], 95% (inactive). In addition, the residual activity in experiment [7] worked out at 96%; in experiment [8], 73%; in experiment [9] it was 98%; in [10], 82%; in experiment [11] it was 93%; in experiment [12], 80%. Also, the residual activity in experiment [13] amounted to 97%; in experiment [14] it was 103%; in experiment [15] it was 106%; in experiment [16] it was 103%; in experiment [17], 20%; in [18], 80%. Further, the residual activity was determined as 49% in experiment [19] and 76% in experiment [20].

In the case of `N#C/C(=C(\N)Sc1ccc(N)cc1)c1ccccc1C(F)(F)F`, the residual activity in [1] is 68%; in experiment [2], 56%; in experiment [3] it was 113% (inactive); in [4], 112%; in experiment [5], 101% (inactive); in [6] it was 90% (inactive). Moreover, the residual activity was 87% in experiment [7]; 95% in experiment [8]; 99% in [9]; 98% in experiment [10]; 101% in [11]; 94% in experiment [12]. Further, the residual activity in [13] is 90%; in experiment [14], 89%; in experiment [15], 96%; in [16], 96%; in experiment [17], 105%; in [18] it was 50%. The residual activity in experiment [19] amounted to 43%; in experiment [20], 65%.

Take `COc1cccc(-c2cc(=O)c3ccccc3o2)c1N`: the residual activity in [1] is 119%; in experiment [2], 106%; in experiment [3], 114% (inactive); in experiment [4], 114%; in experiment [5], 111% (inactive); in [6] it was 106% (inactive). The residual activity turned out to be 107% in experiment [7]; 87% in experiment [8]; 103% in experiment [9]; 102% in [10]; 105% in [11]; 96% in experiment [12]. The residual activity in [13] came out at 122%; in experiment [14], 99%; in [15], 96%; in experiment [16], 89%; in [17], 101%; in experiment [18], 83%. Further, the residual activity in experiment [19] came out at 70%; in [20], 95%.

As to `O=C1NC(=O)/C(=C/c2ccc3c(c2)OC(F)(F)O3)S1`, the residual activity is 73% in experiment [1]; 35% in experiment [2]; 84% (inactive) in [3]; 93% in experiment [4]; 100% (inactive) in experiment [5]; 97% (inactive) in experiment [6]. Also, the residual activity in experiment [7] is 107%; in experiment [8] it was 84%; in experiment [9] it was 104%; in experiment [10], 76%; in [11] it was 102%; in experiment [12], 95%. For the same molecule, the residual activity in experiment [13] turned out to be 80%; in experiment [14] it was 70%; in [15], 81%; in [16] it was 78%; in [17] it was 37%; in experiment [18] it was 96%. The values for the residual activity in [19] and in experiment [20] were 70% and 69%, respectively.

`CC#CC(=O)Nc1cc2c(Nc3ccc(F)c(Cl)c3)ncnc2cn1`: the residual activity is 96% in [1]; 98% in experiment [2]; 82% (inactive) in [3]; 91% in experiment [4]; 94% (inactive) in [5]; 100% (inactive) in experiment [6]. The residual activity in experiment [7] is 93%; in experiment [8], 79%; in experiment [9] it was 82%; in experiment [10], 81%; in experiment [11] it was 99%; in experiment [12], 91%. Moreover, the residual activity in experiment [13] is 104%; in [14], 107%; in [15] it was 102%; in experiment [16] it was 96%; in experiment [17] it was 99%; in experiment [18], 86%. Also, the values for the residual activity in experiment [19] and in experiment [20] were 71% and 81%, respectively.

Consider `O=[N+]([O-])c1ccc(-c2nc(-c3ccc(F)cc3)c(-c3ccncc3)[nH]2)cc1`, for which the residual activity in experiment [1] was 122%; in experiment [2], 62%; in [3], 109% (inactive); in experiment [4], 123%; in experiment [5], 99% (inactive); in [6], 111% (inactive). The residual activity was found to be 31% in experiment [7]; 40% in experiment [8]; 105% in [9]; 101% in [10]; 108% in [11]; 98% in [12]. The residual activity in experiment [13] was determined as 94%; in experiment [14] it was 96%; in experiment [15] it was 102%; in experiment [16], 105%; in experiment [17] it was 119%; in experiment [18] it was 50%. Besides, the residual activity in experiment [19] worked out at 11%; in [20] it was 83%.

Turning to `COc1ccc(OC)c2c(=S)c3ccccc3[nH]c12`, the residual activity is 115% in experiment [1]; 86% in experiment [2]; 97% (inactive) in experiment [3]; 91% in [4]; 103% (inactive) in experiment [5]; 97% (inactive) in experiment [6]. The residual activity in experiment [7] amounted to 85%; in [8] it was 76%; in experiment [9] it was 90%; in experiment [10], 73%; in experiment [11] it was 95%; in experiment [12] it was 90%. For the same molecule, the residual activity in experiment [13] was 115%; in experiment [14], 101%; in experiment [15], 95%; in experiment [16] it was 80%; in [17] it was 102%; in [18] it was 83%. Moreover, the residual activity turned out to be 57% in experiment [19] and 79% in [20].
